Source: PubChem
Sfp PPTase inh – blocks B. subtilis Sfp PPTase activity | Biochemical Sfp PPTase activity, qHTS | actives 3.5% (n = 310,000) | Q9F4F7 | Potency, µM, for the others: largest response in the series, negative = inhibition, most hits filed as inhibitors;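 note: the enzyme is Sfp with the accession as filed and its product quenches rhodamine fluorescence; potency is the fitted concentration of half-maximal effect; 0% = enzyme reaction without inhibitor and -100% = no enzyme wells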
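Compounds were incubated with enzyme (final 15 nM) for 15 min at room temperature before substrate addition started the reaction. Fluorescence at 525 nm excitation, 598 nm emission was recorded immediately and after 30 minutes.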
Tau ThT inhib – inhibitors of human tau fibril formation, thioflavin T binding; P10636; recombinant tau K18 P301L, heparin-induced fibrillization, ThT fluorescence; Potency, µM (top dose mostly 57.4 µM), for inactives: at the highest dose activity, negative = inhibition, hits mostly inhibitors; actives 2.1% (n = 270,000); note: potency is the fitted concentration of half-maximal effect; nearly all actives have a fitted effect of over 55% in size
Target sequence (P10636 561-689 P618L limits assumed): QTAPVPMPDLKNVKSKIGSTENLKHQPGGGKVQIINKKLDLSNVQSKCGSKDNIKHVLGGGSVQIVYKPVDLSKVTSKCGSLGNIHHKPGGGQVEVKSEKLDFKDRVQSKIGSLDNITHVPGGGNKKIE
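Recombinant human tau K18 fragment […] carrying P301L, 15 uM unlabeled plus 0.24 uM Alexa 594-labeled, was fibrillized with 20 uM heparin in 100 mM sodium acetate pH 7 for 6 hr at 37 C; 30 uM ThT fluorescence read after 1 hr.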
Tau FP inhib – tau fibrillization inhibition (FP). P10636. K18 P301L tau heparin fibrillization, Alexa594 FP, 6 h. Potency, µM (highest dose often 57.7 µM), for inactives: at the top dose activity, negative = inhibition, usual class: inhibitors. actives 0.39% (n = 280,000). AID 1468; note: potency is the fitted concentration of half-maximal effect; nearly all actives have a fitted effect of over 55% in size
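Human tau K18 […] P301L fragment, 15 uM unlabeled plus 0.24 uM Alexa 594-labeled tau (final), with compound and 20 uM heparin in 100 mM sodium acetate pH 7; 6 hr at 37 C, then Alexa 594 FP read.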
FBPA coupling cs – inhibits coupling enzyme system, counter-screen for aldolase hits; coupling enzyme system counterscreen, AmpLite Red fluorescence; activity change, negative = inhibition, % at 58.2 µM, hits read low; actives 0.67% (n = 290,000); AID 2472; in the data active = activity change below about -30%
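Activity here indicates interference with the coupling reaction, not aldolase inhibition. Compounds at 57.5 uM final met coupling enzymes for 10 min at RT; substrate and AmpLite Red detection followed, with a 525/598 nm fluorescence read after 20 min.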
Tau fluor cs – counter-screen for tau fibril formation inhibitors; actives 0.93% (n = 280,000); Potency, µM (doses to about 57.7 µM), for the others: at the highest dose activity change, negative = decrease; tau K18 P301L Alexa594 fluorescence, heparin fibrillization; note: potency is the fitted concentration of half-maximal effect; nearly all actives have a fitted effect of over 55% in size
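Human tau K18 P301L (15 uM unlabeled, 0.24 uM Alexa 594-labeled) in 100 mM sodium acetate pH 7 with 20 uM heparin, 6 hr at 37 C. ThT 30 uM added, 1 hr ambient; Alexa 594 FP and total fluorescence read at 555/632 nm.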
Numbers without * were called inactive; ? = inconclusive; . = no result shown; [ ] = dose if it differs, or a comment. Shown are actives, neighbours in structure and some others; about 5.2% of the full set was active somewhere. Unless noted, calls come from the whole dose curve; as a rule, active = well fitted curve in the direction sought with a large enough effect; inconclusive = small, poorly fitted or top-dose-only effect, or another doubt; inactive = no such curve, though single readings can be large; an effect the other way counts as inactive or inconclusive. Unless noted, % is set by controls: 0 for no effect and ±100 for the full control effect.

SMILES	Sfp PPTase inh	Tau ThT inhib	Tau FP inhib	FBPA coupling cs	Tau fluor cs
CC1=NOC(=O)/C1=C/c1ccc(O)cc1	39.8µM*	-6.6%	4.1%	2.5	6.5%
COc1ccc2c(Sc3ccc(Cl)cc3)c(C(=O)N3CCCCC3)[nH]c2c1	.	?	13.1%	.	-5.6%
COc1ccc(C(=O)N2CCCC(CCC(=O)NCc3ccc(F)c(F)c3)C2)o1 (stereo not drawn)	56.2µM*	-5.2%	3.4%	-2.7	-6.9%
COc1ccccc1C(=O)NN1C(=O)/C(=C/c2cccn2C)SC1=S	6.0%	?	-16.5%	-4.4	?
CCc1cc2c(-c3ccccc3)cc(=O)oc2c2c1OCN(Cc1ccc(F)cc1)C2	.	?	18.1%	.	?
Cc1cc(N/N=C/c2ccccc2O)c2ccccc2n1	-13.4%	.	.	0.1	.
Cc1cccc(N2CCN(S(=O)(=O)c3cc(C(=O)Nc4ccc(Oc5ccccc5)cc4)ccc3F)CC2)c1C	.	-0.5%	28.2µM*	.	-17.1%
COc1ccc(CNC(=O)Cn2c(=O)nc(-c3ccccc3F)c3cc(Cl)ccc32)cc1	.	4.7%	-16.5%	.	1.7%
c1cc(-c2nsc(-c3ccncc3)n2)ccn1	44.7µM*	?	-3.0%	0.0	-14.2%
COc1ccccc1CNc1cncnc1	4.8%	.	.	0.1	.
CCOc1ccc(-c2nc(SC(C(C)=O)C(=O)N(C)C)c3c(=O)n(C)c(=O)n(C)c3n2)cc1 (stereo not drawn)	.	-3.7%	-4.4%	.	-3.8%
COC(=O)C(Cc1c[nH]c2ccccc12)NC(=O)c1cc(-c2ccc(OC)c(OC)c2)oc1C (stereo not drawn)	31.6µM*	?	?	-3.2	?
Cc1cc(Nc2cccc(F)c2)nc(-c2ccccc2O)n1	6.1%	-8.7%	11.2µM*	-2.7	?
COc1cc(C2CC(=O)N3CN(Cc4ccco4)CSC3=C2C#N)ccc1OCc1ccccc1 (stereo not drawn)	3.55µM*	20µM*	?	-10.1	?
CC1(C)C[C@@H]1C(=O)N/C(=C\CCCCSC[C@H](N)C(=O)O)C(=O)O	79.4µM*	.	.	.	.
Cc1cc(C)cc(NC(=O)CN(C)S(=O)(=O)c2ccc3[nH]c4c(c3c2)CCCC4)c1	.	-7.3%	-9.0%	.	4.47µM*[quencher]
Cc1ccc(S(=O)(=O)N(C)CC(=O)Nc2nc3ccccc3s2)cc1	10.1%	-12.6%	5.7%	0.9	-21.8%
COC(=O)NC(c1ccccc1)C(C(=O)OC)C(=O)OC (stereo not drawn)	5.6%	-7.8%[11.5 µM]	-16.6%[11.6 µM]	-31.1*	-12.0%[11.6 µM]
O=c1[nH]c(-c2ccccn2)nc2ccccc12	79.4µM*	-2.5%	-2.7%	-2.4	0.2%
CC(=O)c1ccc(NC(=O)c2cc(-c3ccc(Cl)c(Cl)c3)on2)cc1	.	?	0.5%	.	-14.1%
CN(C)Cc1ccccc1-c1nc(NC2CCNCC2)c2ccccc2n1	15.4%	.	.	0.3	.
COc1cc(O)c2c(c1)oc(=O)c1c3cc(O)c(O)cc3oc21	10µM*	.	.	-17.2	.
Clc1ccc(CSc2nc(NCCc3ccccc3)c3ccccc3n2)cc1	.	-9.8%	-3.0%	.	-11.3%
O=C1/C(=C/c2cccc([N+](=O)[O-])c2)CSc2ccc(Cl)cc21	-10.6%	-2.8%	-16.2%	-0.1	-19.9%
Cc1ccc(C)n1-c1cccc(C(=O)O)c1	-25.6%	?	?	-2.4	-13.3%
SMILES	Sfp PPTase inh	Tau ThT inhib	Tau FP inhib	FBPA coupling cs	Tau fluor cs
Cc1ccccc1Cc1c(C)nc2nc(SCC(=O)NCc3ccco3)nn2c1C	-25.2%	-7.4%	-1.0%	0.1	-0.1%
COc1ccc(-c2nc3ccc(N4CCCC4)cc3c(=O)[nH]2)cc1OC	-1.6%	2.24µM*	3.0%	-0.2	?
Cc1cc(C)cc(-n2c(SCC(=O)Nc3cccc(F)c3)nc3c([nH]c4ccccc43)c2=O)c1	.	10.1%	?	.	-15.9%
Cn1c(/C=N/Nc2nc3ccccc3[nH]2)nc2ccccc21	-7.6%	3.98µM*	-0.2%	-1.5	?
COc1ccc(NC(=O)c2sc3nc4c(cc3c2N)CN(C(C)C)CC4)c(OC)c1	.	12.6µM*	?	.	14.1µM*[quencher]
COc1ccc2nc3cccc(OC)c3nc2c1	-85.1%	15.8µM*	?	-39.2*	-25.7%
Cc1cc(C)cc(NC(=O)CSc2nc3c([nH]c4ccccc43)c(=O)n2-c2ccc(F)cc2)c1	.	8.4%	-13.6%	.	-14.4%
COc1cc(SC)ccc1C(=O)NCCOc1ccc(Cl)cc1	-5.9%	?	5.8%	2.5	-11.7%
COc1cccc(CN2C(=O)c3ccccc3Sc3ccc(C(=O)NCCc4ccc(Cl)cc4)cc32)c1	.	-5.4%	?	.	?
Cc1ccc(NC(=O)CSc2nncn3c2cc2sccc23)cc1F	.	7.9%	-16.2%	.	-18.0%
Cc1ccc(OCCn2cc(C=O)c3ccccc32)cc1	-0.8%	.	.	-2.0	.
NC(=O)c1ccc(N2CCN(c3ccccc3F)CC2)c([N+](=O)[O-])c1	7.8%	15.8µM*	?	0.6	-28.9%
CCc1c(O)nc(SC2CC(=O)N(c3ccccc3)C2=O)[nH]c1=O (stereo not drawn)	?	-6.0%	4.8%	3.4	1.4%
O=C(COc1ccc([N+](=O)[O-])cc1)NNC(=S)NC(=O)c1ccc(Br)cc1	44.7µM*	?	-7.8%	10.2	-7.3%
COc1ccc(C(=O)Nc2nnc(S(=O)(=O)N3CCCCCC3)s2)cc1OC	9.6%	?	-5.9%	4.3	-25.3%
CCCn1c(=O)c2sccc2n2c(CCCC(=O)N3CCN(c4ccccc4OC)CC3)nnc12	.	-1.4%	2.9%	.	-7.8%
COCCNC(=S)N(CCc1c(C)[nH]c2ccc(OC)cc12)Cc1cccnc1	3.7%	.	.	6.1	.
Cc1nc2ccc(N=NN(C)C)cc2[nH]1	?	10µM*	?	-35.3*	?
O=[N+]([O-])C(=C1Nc2ccccc2N1)C(Cl)=C(Cl)Cl	89.1µM*	?	?	-2.6	-17.6%
O=C(CC(c1ccc(F)cc1)c1ccco1)N1CCCC1 (stereo not drawn)	31.6µM*	?	-5.7%	4.5	4.4%
COC(=O)Cc1c(C)c2ccc3c(c2oc1=O)CN(Cc1ccc(Cl)cc1)CO3	.	-9.7%	1.4%	.	-10.0%
CCC1CO/C(=C(\C(Cl)=C(Cl)Cl)[N+](=O)[O-])N1 (stereo not drawn)	3.5%	35.5µM*	?	-0.7	-18.8%
COc1ccc(O)c(C(=O)C2c3ccccc3C(=O)N2c2ccc(C)cc2)c1 (stereo not drawn)	22.4µM*	-9.5%	-7.9%	-16.8	-27.3%
CC(=O)Nc1sc2c(c1C(c1ccccn1)N1CCCC1)CCCC2 (stereo not drawn)	44.7µM*	-9.1%	-12.1%	-8.4	-4.5%
COc1cccc(-c2noc(-c3cc4ccccc4oc3=O)n2)c1OC	.	?	-11.3%	.	-22.7%
